# Shown is part of a subset that was picked to be rich in hits.
# Choline anaer gr: growth inhibitors of anaerobic choline-fed gram-negatives, minimal medium, absorbance; AID 1963822, 2024; 0.2% of 55,000 active; calls only; Gram-negative bacterium anaerobic choline minimal medium; active compounds read low; call rule not given here
# * marks the source's active call; other numbers are inactive results; i = inactive; + = active, no number; ! = repeats disagree.
SMILES,Choline anaer gr
COc1cccc(C2Nc3ccccc3-n3cc4c(=O)n(C)c(=O)n(C)c4c32)c1OC (stereo not drawn),i
CCCCC/C=C\C/C=C\C/C=C\CCCCC(=O)O,+
CCN1CCN(c2nc3ncn(CC(=O)N4CCN(c5ccc(F)cc5)CC4)c(=O)c3s2)CC1,i
C=CCOC(=O)C1=C(C)N(C)C(=O)NC1c1cn(-c2ccccc2)nc1-c1ccccc1 (stereo not drawn),i
Cc1nc2nc(-c3cccnc3)nn2c(C)c1CC(=O)N1CCC(C)CC1,i
O=C(CC1CCCC1)N1CCN(Cc2noc(-c3ccccc3)n2)CC1,i
Cc1ccc2[nH]c3c(=O)n(C(C)c4ccccc4)cnc3c2c1 (stereo not drawn),i
COC(=O)c1ccc(Nc2c(C(=O)N3CCOCC3)cnc3ccccc23)cc1,i
CN(C)c1ccc(NC(=O)c2ccc(Br)cc2)c(C(=O)O)c1,i
CCCN1CCN(C(=O)c2cc3sc(C)c(CN4CCCCC4)c3[nH]2)CC1,i
CCc1ccc(-c2[nH]c3ccccc3c2NC(=O)Nc2cccc(C(=O)OC)c2)cc1,i
CCc1c(C)nc(-n2nc(C)cc2NC(=O)c2ccc(C)c(C)c2)[nH]c1=O,i
COCCNC(=O)CN1C(=O)CSc2ccc(C(=O)N3CCCC3)cc21,i
Cc1ccccc1C(=O)Nc1ccc2c(c1)NC(=O)C(C)O2 (stereo not drawn),i
Cc1c(N2CCC(C(=O)Nc3ccc4c(c3)OCCO4)CC2)c(=O)n(C)c(=O)n1-c1ccccc1,i
O=C(CSc1nnc(-c2cccnc2)o1)N1CCCc2ccccc21,i
CCOc1ccccc1NCc1nc2nc3c(c(=O)n2[nH]1)CCC3,i
O=C(c1coc(-c2ccccc2)n1)N1CCCN(Cc2noc(-c3ccccc3)n2)CC1,i
CCCn1c(=O)c2ccc(C(=O)NC(C)C)cc2n2c(=O)n(CC(=O)NCc3ccccc3)nc12,i
CN1CCCC1CCOC(C)(c1ccccc1)c1ccc(Cl)cc1 (stereo not drawn),+
CCOc1cccc(C2Nc3ccccc3-n3cc4c(=O)n(C)c(=O)n(C)c4c32)c1O (stereo not drawn),i
CCCCSc1nnc2c(n1)OC(c1ccc(N(C)C)cc1)N(C(C)=O)c1ccccc1-2 (stereo not drawn),i
O=C(NCc1ccnc(N2CCSCC2)c1)Nc1cc(F)ccc1F,i
Cc1ccc(NC(=O)CSc2nnc(-c3ccncc3)o2)cc1Cl,i
CO/N=C(\C(=O)N[C@@H]1C(=O)N2C(C(=O)[O-])=C(C[N+]3(C)CCCC3)CS[C@H]12)c1csc(N)n1,+
SMILES,Choline anaer gr
Cc1cc(C)nc(N2CCC(C(N)=O)CC2)n1,i
O=S(=O)(c1ccccc1)N1CCCC1c1ccc(Cl)cc1 (stereo not drawn),i
CCOc1ccc(C(=O)NCCn2c(C(F)(F)F)nc3ccccc32)cc1,i
O=C(O)CCC/C=C\C[C@@H]1[C@@H](/C=C/[C@@H](O)COc2cccc(C(F)(F)F)c2)[C@H](O)C[C@@H]1O,+!
CCC(=O)N1CCCC(C(=O)NC2CC2)C1 (stereo not drawn),i
COc1ccccc1CNC(=O)c1n[nH]nc1Nc1cccc(Cl)c1,i
Cc1noc2nc[nH]c(=O)c12,+
CC[N+](CC)(CC)CCOc1cccc(OCC[N+](CC)(CC)CC)c1OCC[N+](CC)(CC)CC,i
Cc1cc(C)cc(NC(=O)Nc2cc3c(cc2N2CCCC2)n(C)c(=O)n3C)c1,i
O=C(NCc1ccnc(N2CCCCC2)c1)Nc1ccc(F)c(Cl)c1,+
COc1ccc(NC(=O)Nc2ccc(Nc3cc(N(C)C)nc(C)n3)cc2)cc1,i
CC(C)c1nnc(-c2ccc(S(=O)(=O)NC3CCCC3)o2)o1,+
CC(C)OC(=O)CCC/C=C\C[C@@H]1[C@@H](/C=C/C(=O)COc2cccc(C(F)(F)F)c2)[C@H](O)C[C@@H]1O,i
CC/C=C\C/C=C\C/C=C\C/C=C\C/C=C\CCCCCC(=O)O,i
Cc1[nH]c(C)c(S(=O)(=O)N2CCC(C(=O)N3CCC(C)CC3)CC2)c1C(=O)N1CCCCC1,i
CC(Sc1nnc(-c2ccncc2)o1)C(=O)Nc1ccc2c(c1)OCCO2 (stereo not drawn),i
O=C(CC1CC1)N1CCCN(Cc2noc(-c3ccccc3)n2)CC1,+
Cc1ccc(C2Nc3ccccc3-n3cc4c(=O)n(C)c(=O)n(C)c4c32)c(O)c1 (stereo not drawn),+
CN1CCN(S(=O)(=O)c2cc(-c3ccc(=O)[nH]n3)ccc2Cl)CC1,i
Cc1cc(Cl)ccc1NS(=O)(=O)c1ccc2onc(C(=O)N3CCCC3)c2c1,i
CCN(CC)S(=O)(=O)c1ccc(NC(=O)N2CCCC(C(=O)Nc3ccc(OC)cc3)C2)s1 (stereo not drawn),i
CC1Oc2ccc(S(=O)(=O)N3CCN(C(=O)Nc4cccc(Cl)c4)CC3)cc2NC1=O (stereo not drawn),i
Nc1nc(Cl)nc2c1ncn2[C@@H]1O[C@H](CO)[C@@H](O)[C@@H]1F,+!
CCc1cc(Cl)c(OC)c(C(=O)NCC2CCCN2CC)c1O (stereo not drawn),i
COc1ccc(-c2nn3c(NCc4ccccn4)cc(C)nc3c2C)cc1OC,i
SMILES,Choline anaer gr
CC1CCN(c2ccc(NC(=O)c3ccccc3Cl)c(C(=O)O)c2)CC1,+
CCOC(=O)c1ccccc1NC(=O)c1c(-c2ccccc2Cl)noc1C,i
COc1ccccc1NC(=O)NCc1ccnc(N2CCCCC2)c1,+
COc1ccccc1CNC(=O)c1ccc(N2CCCC2)c(NC(=O)Nc2ccccc2Cl)c1,i
O=C(NCCN1CCOCC1)c1nc(-n2cnnc2)ccc1Br,i
CC(C)OC(=O)CCC/C=C\C[C@@H]1[C@@H](/C=C/[C@H](O)CCc2ccccc2)[C@H](O)C[C@@H]1O,+
Cc1cccc(-c2nn3c(=O)cc(N4CCN(S(=O)(=O)c5c(C)noc5C)CC4)nc3s2)c1,i
O=C(CCC(=O)N1CC=C(c2c[nH]c3ccccc23)CC1)NCc1cccc(Cl)c1,+
O=C(NCC(c1cccnc1)N1CCc2ccccc2C1)C(=O)Nc1ccc2c(c1)OCO2 (stereo not drawn),i
O=C(CN1C(=O)CCCc2ccccc21)NCCN1CCN(c2cccc(Cl)c2)CC1,i
COc1ccc(C(=O)NC(=NCc2ccncc2)Nc2ccccc2)cc1OC,i
CCCN1CCN(S(=O)(=O)c2cc(-c3cnn4c(C)cc(C)nc34)ccc2C)CC1,i
CCc1ccc(NC(=O)N2CC=C(c3c[nH]c4ccccc34)CC2)cc1,i
Cc1ccc(COc2ccc(C3CC(=O)Nc4nc(N)[nH]c(=O)c43)cc2)cc1 (stereo not drawn),i
COC(=O)c1ccccc1NC(=O)NCc1ccnc(N2CCCCC2)c1,i
Cc1cccc(C)c1Nc1c(-c2ccc(F)cc2)nc2cnc(Br)cn12,i
CCc1ccc(NC(=O)Nc2c(-c3ccccc3)[nH]c3ccccc23)cc1,+
O=C(Nc1ccc(Cl)cc1)N1CC=C(c2c[nH]c3ccccc23)CC1,i
